{
  "source": "PubChem BioAssay (NCI)",
  "note": "Compounds without any hit were thinned out: in the full panel of roughly 83,000, 20% have a hit.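 Step 1: grow cells in 96-well plates. Step 2: add test compound at a single concentration. Step 3: incubate 48 h. Step 4: record percent growth.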 Unmarked numbers belong to inactive results. Active and inactive are the calls of the source. How the source made its calls: active means growth percent below 10; inactive means the rest.",
  "data": [
    {"tested_on": "OVCAR-8 ovarian", "assay": "NCI-60 one-dose screen, 48 h (100 = growth as untreated, 0 = no growth, -100 = all killed)", "conditions": "10 µM unless noted", "values": [
      {"smiles": "CCC(c1ccccc1)C(CC)c1ccc(O)c(O)c1", "note": "(stereo not drawn)", "growth": "102%"},
      {"smiles": "CN1CCN(c2ccc3nc(-c4ccc5nc(-c6ccc(OCCC(C)(C)C)cc6)[nH]c5c4)[nH]c3c2)CC1", "growth": "-48.9% (active)"},
      {"smiles": "NC(N)=Nc1ccc(S(=O)(=O)O)cc1", "growth": "107%"},
      {"smiles": "O=C(/C=C/c1cc2ccccc2[nH]c1=O)/C=C/c1cc2ccccc2[nH]c1=O", "growth": "4.07% (active)"},
      {"smiles": "Nc1ccc(Nc2nccc(-c3ccc4ccccc4c3)n2)cc1", "growth": "48.2%"},
      {"smiles": "C=C1CCC2C3(C)COC(c4ccc(OC)cc4Br)OC3CCC2(C)C1/C=C/C1=CCOC1=O", "note": "(stereo not drawn)", "growth": "79.3%"},
      {"smiles": "CCC(=O)Oc1ccc(/C(=C(\\C)c2ccccc2)c2ccc(OCCN(CC)CC)cc2)cc1", "growth": "87.9%"},
      {"smiles": "CC(=O)/C(=C/c1cccc(Cl)c1)C(=O)c1ccccc1", "growth": "85.2%"},
      {"smiles": "NS(=O)(=O)c1ccc(-n2ncc3c(=O)[nH]c(CN4CCN(c5cc6c(cc5F)c(=O)c(C(=O)O)cn6C5CC5)CC4)nc32)cc1", "growth": "97.8%"},
      {"smiles": "COc1ccc(-c2nn(-c3ccccc3)cc2/C=C2\\SC(=O)NC2=O)cc1", "growth": "101%"},
      {"smiles": "O=C(COc1cccc(/C=C2/Oc3ccccc3C2=O)c1)Nc1nccs1", "growth": "61.8%"},
      {"smiles": "CN1CCN(Cc2ccc(NC(=O)c3[nH]ncc3Nc3ncnc4sccc34)cc2)CC1", "growth": "12%"},
      {"smiles": "CC1=N/C(=C\\c2cccc(Br)c2)C(=O)O1", "growth": "105%"},
      {"smiles": "COc1cc(C(=O)/C=C/c2c(C)n([O-])c3ccc(C)cc3[n+]2=O)cc(OC)c1OC", "growth": "5.36% (active)"},
      {"smiles": "CCN(CC)CC#CCOC(=O)[C@]1(C)CCC[C@@]2(C)[C@H]1CC(C=O)=C1C=C(C(C)C)CC[C@@H]12", "growth": "73.5%"},
      {"smiles": "C=C1CCC2C3(C)COC(c4ccccc4Br)OC3CCC2(C)C1C/C=C1/C(=O)OCC1OC(C)=O", "note": "(stereo not drawn)", "growth": "-36.2% (active)"},
      {"smiles": "CCOC(=O)C(=Cc1ccccc1F)C(=O)OCC", "growth": "105%"},
      {"smiles": "Cn1c2ccccc2c2c3c(c4c5ccccc5n(CCCCCC#N)c4c21)C(=O)N(O)C3=O", "growth": "27.5%"},
      {"smiles": "CC(=O)C1=C(O)C=C2Oc3c(C(=O)/C=C/c4c(Cl)cccc4Cl)c(O)c(C)c(O)c3[C@]2(C)C1=O", "growth": "-18.9% (active)"},
      {"smiles": "Oc1ccc(Nc2nccc(-c3ccc4ccccc4c3)n2)cc1", "growth": "31.6%"},
      {"smiles": "COc1ccc(C(=O)/C=C/c2cc3ccccc3[nH]c2=O)cc1", "growth": "20.4%"},
      {"smiles": "C[C@@]1(N2C(=O)OC[C@@H]2c2ccccc2)C(=O)N([C@H](CC(=O)N2CCC(N3CCCCC3)CC2)C(=O)NCc2cccc(C(F)(F)F)c2)[C@@H]1/C=C/c1ccccc1", "growth": "89.8%"},
      {"smiles": "CCOC(=O)c1cnc2ccc(Br)cc2c1Nc1cccc(S(=O)(=O)NC)c1", "growth": "101%"},
      {"smiles": "CCN1CCN(Cc2ccc(NC(=O)Nc3nc4ccc(Oc5ccnc(C(=O)NC)c5)cc4s3)cc2C(F)(F)F)CC1", "growth": "-18.6% (active)"},
      {"smiles": "O=c1c2c3c(sc2n2c(CCl)nnc2n1Cc1ccccc1)CCCC3", "growth": "7.48% (active)"},
      {"smiles": "COC(=O)[C@H](C(C)C)n1c(=O)c2cc(OC)c(OC)cc2c2cnc3[nH]ccc3c21", "growth": "65.1%"},
      {"smiles": "CC(=O)Oc1ccc(Nc2c3ccccc3nc3ccccc23)cc1", "growth": "-58.9% (active)"},
      {"smiles": "COc1cc(NCCCCN=C(N)NC(N)=NC(C)C)c2ncccc2c1", "growth": "45.4%"},
      {"smiles": "CCN(CC)C12CCCCC1(C)C(C#N)(C#N)C(C#N)=C(N)O2", "note": "(stereo not drawn)", "growth": "93.4%"},
      {"smiles": "O=C(CNC1C2CC3CC(C2)CC1C3)Sc1nnc2sc3ccccc3n12", "note": "(stereo not drawn)", "growth": "106%"},
      {"smiles": "COc1ccc(-c2c3c(nc4n[nH]c(-c5ccc(Cl)cc5)c24)-c2ccccc2C(=O)C3=O)cc1", "growth": "3.87% (active)"},
      {"smiles": "O=C(/C=C\\c1ccc2ccccc2n1)c1cc(Cl)ccc1O", "growth": "63.6%"},
      {"smiles": "O=C1c2cc3c(cc2-c2c1c1cc(Cl)c(Cl)cc1c(=O)n2CCCn1ccnc1)OCO3", "growth": "8.55% (active)"},
      {"smiles": "CC1(C)CC(=O)C(c2c(-c3ccccc3)[nH]c3[nH]c(=S)[nH]c(=O)c23)=C(O)C1", "growth": "100%"},
      {"smiles": "O=C(/C=C/c1cccc(Br)c1)c1ccccc1", "growth": "88.7%"},
      {"smiles": "O=C(CO[N+](=O)[O-])Nc1ccc(C(=O)/C=C/c2ccc(Cl)cc2)cc1", "growth": "27.2%"},
      {"smiles": "CN(C)c1ccc(/C=C\\C2=[N+](C)c3ccccc3C2(C)C)cc1", "growth": "20.8%"},
      {"smiles": "COc1ccc(CCN2CC=Cn3c2nc2ccccc2c3=O)cc1", "growth": "22.2%"}
    ]}
  ]
}
